Holding throughout (experiment): qHTS profiling for inhibitors of Plasmodium falciparum proliferation (AID 504749); note: nearly all actives have a fitted effect of over 60% in size
Holding throughout (conditions): P. falciparum in erythrocytes, SYBR Green DNA, 72 h; series mostly up to 12.8 µM

Assay [1] has as its system AA1029. The method, boiled down:
(§1)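 SYBR Green fluorescence (ex 485 nm, em 535 nm) reports parasite DNA after 72 h compound exposure of infected red cells at 0.3% parasitemia, 2.5% hematocrit; signal normalized to 0.29 uM artemisinin and vehicle wells.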

Assay [2] concerns AS120. In short, it runs like this:
as §1

Assay [3] concerns ATS95. The method, boiled down: as §1
Assay [4] deals with C2A. In short, it runs like this: as §1
Assay [5] has as its system CP185. In short, it runs like this: as §1
Assay [6] has as its system CP191. In short, it runs like this:
as §1

The test system of assay [7] is CP203. In short, it runs like this: as §1
Assay [8] deals with CP215. In short, it runs like this:
as §1

The test system of assay [9] is CP217. In short, it runs like this:
as §1

Assay [10] deals with CP247. The method, boiled down:
as §1

Assay [11] concerns CP252. The method, boiled down:
as §1

In assay [12] the test system is CP265. The method, boiled down: as §1
In assay [13] the test system is CP297. In short, it runs like this:
as §1

Assay [14] deals with ECU. In short, it runs like this:
as §1

The subject of assay [15] is GB4. In short, it runs like this: as §1
For assay [16], the system named is N140. In short, it runs like this:
as §1

The subject of assay [17] is P93_24. The method, boiled down:
as §1

Assay [18] relates to PC15. In short, it runs like this:
as §1

Assay [19] relates to TAB113. In short, it runs like this: as §1
In assay [20] the test system is W2. In short, it runs like this:
as §1

Inconclusive results are not listed. Calls of active or inactive are those of the source. Calls come from the whole dose curve; as a rule, active = well fitted inhibition curve with a large enough effect; inconclusive = small, poorly fitted or top-dose-only effect; inactive = flat fitted curve, though single readings scatter.
Potency is the fitted concentration of half-maximal effect.

Regarding `C[C@@]12C=CC(=O)C=C1CCC1C3CC(O)[C@@](O)(C(=O)CO)[C@]3(C)CC(O)[C@]12F` (some centres not stated), the Potency entry in [1], in assay [2], in assay [3], in assay [4], in assay [5] and in [6] was “inactive” each time. For the same molecule, the Potency entry in [7], in [8], in assay [9], in assay [10], in assay [11] and in assay [12] was “inactive” each time. The Potency result in [13], in assay [14], in assay [15], in assay [16], in [17] and in assay [18] was “inactive” in each case. Besides, the Potency entry in [19] and in assay [20] was “inactive” each time.

For `CCC(=O)O[C@@]1(C(=O)CCl)C(C)CC2C3CCC4=CC(=O)C=C[C@@]4(C)[C@]3(F)C(O)C[C@]21C` (some centres not stated), the Potency was 10 µM (active) in assay [1]; 10 µM (active) in assay [2]; 11.2 µM (active) in [3]; 13.5 µM (active) in assay [7]; 12.6 µM (active) in assay [11]; 12 µM (active) in [15]. For the same molecule, the Potency is 8.91 µM (active) in assay [16], 7.94 µM (active) in [17] and 5.36 µM (active) in assay [20].

With `C[C@]12CCC(=O)C=C1CCC1C2C(=O)C[C@]2(C)C1CC[C@]2(O)C(=O)CO` (some centres not stated), the Potency entry in [1], in assay [2], in assay [3], in assay [4], in [5] and in assay [6] was “inactive” throughout. Further, the Potency entry in assay [7], in [8], in assay [9], in assay [10], in assay [11] and in [12] was “inactive” each time. Besides, the Potency result in assay [13], in assay [14], in assay [15], in [16], in assay [17] and in assay [18] was “inactive” each time. Besides, the Potency result in assay [19] and in assay [20] was “inactive” each time.

In the case of `CC1(C)OC2CC(=O)OC[C@@]23C1CC(=O)[C@]1(C)C3CC[C@@]2(C)C(c3ccoc3)OC(=O)C3O[C@@]321` (some centres not stated), the Potency entry in assay [1], in [2], in assay [3], in assay [4], in assay [5] and in assay [6] was “inactive” each time. In addition, the Potency entry in assay [7], in assay [8], in assay [9], in assay [10], in [11] and in [12] was “inactive” in each case. Besides, the Potency entry in assay [13], in [14], in assay [15], in assay [16], in assay [17] and in assay [18] was “inactive” throughout. Moreover, in [19], the Potency entry is “inactive”.

Regarding `COC1OC(CO)C(OC2OC(C(=O)O)C(OC3OC(COS(=O)(=O)O)C(OC4OC(C(=O)O)C(OC5OC(CO)C(OC6OC(C(=O)O)C(OC7OC(COS(=O)(=O)O)C(OC8OC(C(=O)O)=C[C@H](O)C8OS(=O)(=O)O)C(O)C7NC(C)=O)[C@@H](O)C6O)C(O)C5NC(C)=O)[C@@H](O)C4O)C(O)C3NC(C)=O)[C@@H](O)C2O)C(O)C1NC(C)=O` (some centres not stated), the Potency in assay [6] was 11.2 µM (active); in assay [9], 10 µM (active); in assay [19] it was 14.1 µM (active); in assay [20], 6.75 µM (active). The Potency entry in assay [7] and in [13] was “inactive” each time.

Turning to `COC(=O)N/N=C/C1=C[N+](=O)c2ccccc2[N+]1=O`, the Potency result in assay [1], in [2], in assay [3], in assay [4], in [5] and in [6] was “inactive” throughout. The Potency result in assay [8], in assay [9], in assay [10], in [11], in assay [12] and in [13] was “inactive” throughout. The Potency result in assay [14], in [15], in assay [16], in assay [17], in assay [18] and in assay [19] was “inactive” in each case.

With `COc1ccc(CC(N)C(=O)NC2C(CO)OC(n3cnc4c(N(C)C)ncnc43)C2O)cc1` (configuration not stated), the Potency in assay [1] is 1 µM (active); in assay [2], 0.891 µM (active); in assay [3], 1 µM (active); in assay [4], 0.891 µM (active); in [5], 0.631 µM (active); in assay [6], 0.891 µM (active). For the same molecule, the Potency in [7] is 1.51 µM (active); in [8] it was 1.07 µM (active); in assay [9], 0.794 µM (active); in [10], 0.891 µM (active); in assay [11] it was 0.794 µM (active); in assay [12], 0.891 µM (active). In addition, the Potency in [13] is 1.2 µM (active); in assay [14], 0.891 µM (active); in [15], 0.675 µM (active); in assay [16] it was 0.631 µM (active); in [17], 0.708 µM (active); in assay [18], 1.26 µM (active). Further, the results for the Potency in assay [19] and in assay [20] were 1 µM (active) and 0.338 µM (active), respectively.

For the molecule `OCC1OC(n2cnc3c(=S)nc[nH]c32)C(O)C1O` (configuration not stated), the Potency result in [1], in assay [2], in assay [3], in assay [4], in [5] and in assay [6] was “inactive” each time. Moreover, the Potency result in [7], in assay [8], in assay [9], in assay [10], in [11] and in assay [12] was “inactive” throughout. Besides, the Potency entry in assay [13], in assay [14], in [16], in [17], in assay [18] and in assay [19] was “inactive” in each case.

Take `C=Cc1c(C)/c2[n-]/c1=C\c1[n-]c(c(CC)c1C)/C=c1\[n-]c3c(c1C)C(=O)C(C(=O)[O-])C=3c1[n-]c(c(C)c1CCC(=O)[O-])\C=2.[Cu].[Na+].[Na+]` (configuration not stated): the Potency result in assay [4], in assay [5] and in [12] was “inactive” in each case. Moreover, the Potency in assay [20] is 12 µM (active).

With `CCC1OC(=O)CC(O)C(C)[C@@H](O[C@@H]2OC(C)[C@H](O[C@@H]3C[C@@](C)(O)C(O)C(C)O3)C(N(C)C)C2O)[C@H](CC=O)CC(C)C(=O)/C=C/C(C)=C/[C@@H]1COC1OC(C)C(O)C(OC)[C@@H]1OC` (some centres not stated), the Potency entry in assay [14] and in [18] was “inactive” in each case. In assay [20], the Potency is 0.849 µM (active).

For `CCC(CCC(C)C1CCC2C3CC=C4CC(O)CC[C@@]4(C)C3CC[C@@]12C)C(C)C` (some centres not stated), the Potency result in [1], in assay [2], in assay [3], in assay [4], in assay [5] and in [6] was “inactive” throughout. Besides, the Potency entry in [7], in [8], in assay [9], in assay [10], in [11] and in [12] was “inactive” in each case. Besides, the Potency entry in assay [13], in assay [14], in assay [15], in assay [16], in [17] and in assay [18] was “inactive” in each case. The Potency result in [19] and in [20] was “inactive” throughout.

Source of the values: PubChem BioAssay (NCATS).
